In PubChem BioAssay (NCATS) one finds Potency and activity change, negative = inhibition data, which are given here for 30 compounds.

Records with an inconclusive call do not appear. A number with no mark means an inactive call. Calls of active or inactive are those of the source. The call rests on the fitted dose curve; in most records, active means well fitted curve in the direction sought with a large enough effect; inconclusive means small, poorly fitted or top-dose-only effect, or another doubt; inactive means no such curve, though single readings can be large; an effect the other way counts as inactive or inconclusive.

Assay [1] addresses Aldehyde dehydrogenase, mitochondrial (Homo sapiens) (UniProt P05091). Briefly: qHTS for Inhibitors of the Aldehyde Dehydrogenase Family (ALDH2) Primary screen (AID 2061308).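 Further: plate controls were vehicle for no effect and reference inhibitor for full effect; nearly all actives have a fitted effect of over 55% in size.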 The note with it: ALDH2 enzyme inhibition qHTS, 1536-well; series mostly up to 56 µM. For orientation: Quantitative high-throughput screening tests each substance at several concentrations.
Assay [2] concerns the target Retinaldehyde dehydrogenase 3 (Homo sapiens) (UniProt P47895). Description: qHTS for Inhibitors of the Aldehyde Dehydrogenase Family (ALDH1A3) Primary screen (AID 2061315).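 Further: plate controls were DMSO vehicle for no effect and reference inhibitor for full effect.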 The note with it: ALDH inhibition qHTS; series mostly up to 56 µM.

On to `CC[C@@H]1C[C@]1(NC(=O)[C@@H]1C[C@@H]2CN1C(=O)[C@H](C(C)(C)C)NC(=O)OCC(C)(C)CCCCc1cccc3c1CN(C3)C(=O)O2)C(=O)NS(=O)(=O)C1CC1`, for which the Potency entry in assay [1] and in assay [2] was “inactive” in each case.

Consider `COc1cc(C(=O)NC(=S)Nc2cccc(NC(=O)c3ccccc3)c2)cc(OC)c1OC`, for which the Potency result in assay [1] and in assay [2] was “inactive” in each case.

On to `CCCn1c(C)nc2c(NCCN(C)C)nc(C)nc21`, for which the Potency result in assay [1] and in assay [2] was “inactive” throughout.

Regarding `O=C(COC(=O)CNC(=O)c1ccccc1Cl)Nc1ccccc1Cl`, the Potency result in assay [1] and in assay [2] was “inactive” each time.

As to `CC(O)c1cc2c(s1)c1cnn(Cc3ccccc3F)c(=O)c1n2C` (stereo not given), the Potency entry in assay [1] and in assay [2] was “inactive” throughout.

Consider `CCOc1ccc(C(=O)Nc2ccc(-c3nc4ccccc4o3)cc2)cc1[N+](=O)[O-]`, for which the Potency result in assay [1] and in assay [2] was “inactive” throughout.

On to `Cc1ccc(S(=O)(=O)NC(N)=NCCC[C@@H](N)C(=O)Nc2cc(C(F)(F)F)ccc2Cl)cc1`, for which the Potency entry in assay [1] and in assay [2] was “inactive” each time.

As to `O=S(=O)(c1ccc2c(c1)OCCO2)N1CCN(S(=O)(=O)c2ccccc2Cl)CC1`, the Potency result in assay [1] and in assay [2] was “inactive” in each case.

Take `CCC(=O)NC(c1ccco1)c1cc([N+](=O)[O-])c2cccnc2c1O` (stereo not given): the Potency entry in assay [1] and in assay [2] was “inactive” each time.

For `Cc1ccc(OCCn2c(CCNC(=O)c3cccc4ccccc34)nc3ccccc32)cc1`, the Potency entry in assay [1] and in assay [2] was “inactive” in each case.

`N#Cc1cc(NC(=O)Nc2nnc(-c3ccncc3)s2)ccc1Cl`: the Potency result in assay [1] and in assay [2] was “inactive” each time.

As to `c1nc(NCCC2CCCO2)c2cc(-c3ccc4c(c3)OCO4)ccc2n1` (stereo not given), the Potency entry in assay [1] and in assay [2] was “inactive” throughout.

Regarding `CCOC(=O)c1nc(NCc2ccccc2)sc1C`, the Potency result in assay [1] and in assay [2] was “inactive” in each case.

As for `Cc1ccc(OCCn2c(CCNC(=O)c3ccc[nH]3)nc3ccccc32)cc1`, the Potency result in assay [1] and in assay [2] was “inactive” each time.

In the case of `O=[S+]([O-])(Nc1ccc(-c2ccccc2)cc1)c1ccc(NCc2ccc(Cl)cc2O)cc1`, the Potency result in assay [1] and in assay [2] was “inactive” in each case.

`COc1cccc(CNc2ccc(S(=O)(=O)Nc3nc(C)cs3)cc2)c1O`: the Potency entry in assay [1] and in assay [2] was “inactive” each time.

As for `Cc1cccc(CNc2ccnc(-c3ccccc3C)n2)c1`, the Potency result in assay [1] and in assay [2] was “inactive” in each case.

As to `C[C@@H]1O[C@@H](O[C@H]2[C@H](OC(=O)[C@]34CCC(C)(C)C[C@H]3C3=CCC5[C@@]6(C)C[C@H](O)[C@H](O[C@@H]7O[C@H](CO)[C@@H](O)[C@H](O)[C@H]7O)[C@](CO)(C(=O)O)C6CC[C@@]5(C)[C@]3(C)C[C@H]4O)OC[C@H](O)[C@@H]2O)[C@H](O)[C@H](O)[C@H]1O[C@@H]1OC[C@@H](O)[C@H](O[C@@H]2OC[C@](O)(CO)[C@H]2O)[C@H]1O` (stereo not given in full), the activity change, negative = inhibition in assay [1] was 7.32% [at 11.2 µM]; in assay [2], 18.8% [at 11.2 µM].

Take `Cc1ccc(NS(=O)(=O)c2cc3c(cc2Cl)NC(=O)CO3)cc1Cl`: the Potency result in assay [1] and in assay [2] was “inactive” in each case.

As to `C[C@@H]1O[C@@H](O[C@H]2[C@H](O[C@H]3CC[C@@]4(C)C(CC[C@]5(C)C4C=C[C@]46OC[C@@]7(CCC(C)(C)C[C@H]74)[C@@H](O)C[C@]65C)[C@]3(C)CO)O[C@H](CO)[C@@H](O)[C@@H]2O[C@@H]2O[C@H](CO)[C@@H](O[C@@H]3O[C@@H](C)[C@H](O)[C@@H](O)[C@H]3O)[C@H](O)[C@H]2O)[C@H](O)[C@H](O)[C@H]1O` (stereo not given in full), the Potency entry in assay [1] and in assay [2] was “inactive” in each case.

Consider `CCCCCCCCn1cc(CN(CC)CC)c2cc(-c3cnc(N)nc3)ccc21`, for which the Potency result in assay [1] and in assay [2] was “inactive” each time.

For the compound `COc1ccc(NC(=O)c2cc(-c3ccc(C)c(C)c3)nc3ccccc23)cc1`, the Potency entry in assay [1] and in assay [2] was “inactive” each time.

Take `COc1ccc(S(=O)(=O)Nc2c(C)cc(C)cc2C)cc1`: the Potency result in assay [1] and in assay [2] was “inactive” throughout.

For the compound `Cc1ccc(-c2ccc(=O)n(CCNCCc3ccccc3)n2)cc1`, the Potency result in assay [1] and in assay [2] was “inactive” in each case.

Regarding `COc1cccc(NC(=S)N2CCN(c3ncc(C(F)(F)F)cc3Cl)CC2)n1`, the Potency result in assay [1] and in assay [2] was “inactive” throughout.

For the compound `Cc1cc(C)nc(NC(=S)N2CCN(c3ccc([N+](=O)[O-])c4cccnc34)CC2)c1`, the Potency result in assay [1] and in assay [2] was “inactive” in each case.

On to `CCCn1c(-c2ccc(F)cc2)nc2c(N3CCC(N(C)C)C3)nc(C)nc21` (stereo not given), for which the Potency result in assay [1] and in assay [2] was “inactive” each time.

Turning to `Cc1nnc(-c2cnn(C)c2N)n1CCCc1ccccc1`, the Potency entry in assay [1] and in assay [2] was “inactive” each time.

`COc1ccc2c(c1)C=C1Cn3c-2c(C2CCCCC2)c2ccc(cc23)C(=O)NS(=O)(=O)N(C)CCOCCN(C)C1=O`: the Potency result in assay [1] and in assay [2] was “inactive” throughout.

Consider `CCOC(=O)c1[nH]c2c(c1C)C(=O)CCC2`, for which the Potency result in assay [1] and in assay [2] was “inactive” each time.
